Experimental findings from PMC12723454 are described below.

One may read the apparent Kd as a dissociation constant that holds for the conditions of the assay.

B1: HHH_b1_08438_000000177_dldesign_0_cycle1_af2pred_0001 (protein)
chain: GGSGGSAEEEVEKLIEEAKNNPDKEKAEELLSRALKLADAAGNVDLRSKTMNALFDVLGGSGGSG
B2: HHH_b1_01197_000000280_dldesign_0_cycle1_af2pred_0001 (protein)
chain: GGSGGSGKSSEIDKLLNEVLKLGKEEEYLKIMSLKMDYLETGDEEIFKEAKELAKKVIGGSGGSG
B3: HHH_b2_07220_000000120_dldesign_0_cycle1_af2pred_0001 (protein)
chain: SGGSEESKKLVEETIKKAKKLVEEGNPLEAKILLRKTLLDLSELGDDEGFSKLSKFLDEIEGGSG
B4: HHH_b1_00135_000000286_dldesign_0_cycle1_af2pred_0001 (protein)
chain: SGGSLAVETAKEYLEMVKSYAEEGDKEEAQFFADIIKLLAESENNPELKKIYEEAKKIVEEGGSG
B5: HHH_b1_08653_000000138_dldesign_0_cycle1_af2pred_0001 (protein)
chain: GSGGSGASLAAEDILRAMRQFARAGKPEAVRDLAKKGIKIMTEAGRPDEAKRIEEELARLGGSGG
B6: HHH_b1_02099_000000008_dldesign_0_cycle1_af2pred_0001 (protein)
chain: SGGSMEELDECARLLNELAHAIEEGNKEKFEELYKKARELIEKLGDEALLKALDELEEAFYGGSG
B7: ac710d00df0a15e663fb636f306744b3_0001_1_000000013_dldesign_0_cycle1_af2pred_0001 (protein)
chain: GIRERAREMAKKHGVSDEELQPVIDLVEKMRAEGKSIEEIARELGEKLAETGNKAYACVLEALAE

A selection follows. How many sequences the whole screen found active is unknown. Unmarked numbers belong to inactive results.

The target of the assay is Flpp3. Put plainly: yeast display titration.
As to B1, the apparent Kd was over 11.6 µM.

B2: the apparent Kd was over 5.39 µM.

As for B3, the apparent Kd is over 4.46 µM.

Consider B4, for which the apparent Kd was over 7.9 µM.

On to B5, for which the apparent Kd is over 134 µM.

In the case of B6, the apparent Kd was over 0.105 µM.

Take B7: the apparent Kd was over 0.105 µM.
